Assay results: publication PMC7862700, “An all-to-all approach to the identification of sequence-specific readers for epigenetic DNA modifications on cytosine”

Key:
Test in all cases: DAPPL (digital affinity profiling via proximity ligation, sequencing); 10 mM Tris-HCl pH 7.5, 50 mM NaCl, 1 mM DTT, 4% glycerol, room temperature, 30 min; GST-TFs on glutathione beads, 16-mer random dsDNA library, 0.1% formaldehyde crosslink after washing; high values mean tight binding
Details in all cases: protein: recombinant; tags: N-terminal GST; dsDNA, one strand shown
[1] = target: T1, ERF (Homo sapiens, UniProt P50548 1-548)
T1 sequence: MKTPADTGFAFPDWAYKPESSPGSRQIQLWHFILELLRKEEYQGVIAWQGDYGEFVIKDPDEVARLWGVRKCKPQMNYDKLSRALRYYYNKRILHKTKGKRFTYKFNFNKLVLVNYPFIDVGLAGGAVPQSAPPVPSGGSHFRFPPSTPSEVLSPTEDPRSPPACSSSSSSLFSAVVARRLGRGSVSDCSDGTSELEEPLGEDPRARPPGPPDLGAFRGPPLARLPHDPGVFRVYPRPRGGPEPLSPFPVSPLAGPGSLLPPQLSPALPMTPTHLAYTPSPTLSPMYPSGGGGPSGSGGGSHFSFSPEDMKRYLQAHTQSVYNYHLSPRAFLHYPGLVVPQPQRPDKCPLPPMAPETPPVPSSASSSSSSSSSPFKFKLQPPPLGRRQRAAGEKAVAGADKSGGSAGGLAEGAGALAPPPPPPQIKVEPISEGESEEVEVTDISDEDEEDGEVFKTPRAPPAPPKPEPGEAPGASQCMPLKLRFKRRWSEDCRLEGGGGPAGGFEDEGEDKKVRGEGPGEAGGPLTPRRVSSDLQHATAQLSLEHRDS
In short: (§1)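 Human transcription factors carrying a GST fusion were produced in yeast, bound to glutathione beads, tagged with DNA barcodes and pooled together with a tag-only sample. Each pool was held with 200 nmole of a random double-stranded 16-mer DNA library in Tris/NaCl/DTT/glycerol buffer for 30 min at room temperature, then washed, crosslinked in 0.1% formaldehyde, proximity-ligated with BsaI/T4 ligase (1 h, 37 °C), PCR-amplified and sequenced on an Illumina NextSeq500. Binding signal is the read frequency of each hexamer for a given factor divided by its frequency in the tag-only sample.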

[2] = target: T2, ETV3L (Homo sapiens, UniProt Q6ZN32 1-361)
T2 sequence: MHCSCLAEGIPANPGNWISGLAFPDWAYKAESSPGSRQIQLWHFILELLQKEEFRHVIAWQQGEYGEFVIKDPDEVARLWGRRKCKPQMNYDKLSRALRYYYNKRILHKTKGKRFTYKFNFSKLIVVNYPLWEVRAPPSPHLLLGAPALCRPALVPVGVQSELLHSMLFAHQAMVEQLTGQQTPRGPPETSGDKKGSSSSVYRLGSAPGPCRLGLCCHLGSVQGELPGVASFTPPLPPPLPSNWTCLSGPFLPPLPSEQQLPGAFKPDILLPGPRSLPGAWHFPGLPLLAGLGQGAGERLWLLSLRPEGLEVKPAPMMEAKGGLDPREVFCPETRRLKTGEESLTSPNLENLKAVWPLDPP
In short: as §1

[3] = target: T3, ETS2 (Homo sapiens, UniProt P15036 1-469)
T3 sequence: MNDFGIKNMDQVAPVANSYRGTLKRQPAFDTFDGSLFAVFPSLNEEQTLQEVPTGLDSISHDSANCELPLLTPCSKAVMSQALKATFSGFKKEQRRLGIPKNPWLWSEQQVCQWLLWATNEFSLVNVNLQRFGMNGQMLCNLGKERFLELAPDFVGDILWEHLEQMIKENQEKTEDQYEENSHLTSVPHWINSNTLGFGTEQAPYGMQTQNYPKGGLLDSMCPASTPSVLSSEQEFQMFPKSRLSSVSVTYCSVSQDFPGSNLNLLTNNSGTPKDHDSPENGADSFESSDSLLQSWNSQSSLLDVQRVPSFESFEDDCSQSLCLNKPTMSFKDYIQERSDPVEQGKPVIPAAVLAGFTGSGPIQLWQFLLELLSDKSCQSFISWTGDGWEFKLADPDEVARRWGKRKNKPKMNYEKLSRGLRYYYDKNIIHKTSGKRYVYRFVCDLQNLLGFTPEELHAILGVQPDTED
In short: as §1

[4] = target: T4, SPDEF (Homo sapiens, UniProt O95238 1-335)
T4 sequence: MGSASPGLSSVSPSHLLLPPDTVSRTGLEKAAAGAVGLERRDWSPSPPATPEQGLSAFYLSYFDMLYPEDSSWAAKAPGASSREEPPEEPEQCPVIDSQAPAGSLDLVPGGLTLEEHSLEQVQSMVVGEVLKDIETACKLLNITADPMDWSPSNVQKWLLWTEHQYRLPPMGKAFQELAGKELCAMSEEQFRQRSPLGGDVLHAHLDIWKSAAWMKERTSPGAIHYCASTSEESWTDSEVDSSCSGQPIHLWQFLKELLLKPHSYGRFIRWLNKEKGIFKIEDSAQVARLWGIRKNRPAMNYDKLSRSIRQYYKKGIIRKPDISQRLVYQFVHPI
In short: as §1

[5] = target: T5, ETV7 (Homo sapiens, UniProt Q9Y603 1-341)
T5 sequence: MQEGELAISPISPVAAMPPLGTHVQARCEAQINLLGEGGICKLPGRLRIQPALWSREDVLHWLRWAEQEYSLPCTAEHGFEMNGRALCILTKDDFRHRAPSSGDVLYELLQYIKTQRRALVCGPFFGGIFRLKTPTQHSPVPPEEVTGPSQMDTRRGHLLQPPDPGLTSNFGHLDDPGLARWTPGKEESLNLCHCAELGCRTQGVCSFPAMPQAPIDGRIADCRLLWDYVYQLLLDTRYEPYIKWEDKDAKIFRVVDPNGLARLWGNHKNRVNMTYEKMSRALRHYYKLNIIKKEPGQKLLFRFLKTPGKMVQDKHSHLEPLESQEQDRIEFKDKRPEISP
In short: as §1

[6] = target: T6, ELF5 (Homo sapiens, UniProt Q9UKW6-2 1-255)
T6 sequence: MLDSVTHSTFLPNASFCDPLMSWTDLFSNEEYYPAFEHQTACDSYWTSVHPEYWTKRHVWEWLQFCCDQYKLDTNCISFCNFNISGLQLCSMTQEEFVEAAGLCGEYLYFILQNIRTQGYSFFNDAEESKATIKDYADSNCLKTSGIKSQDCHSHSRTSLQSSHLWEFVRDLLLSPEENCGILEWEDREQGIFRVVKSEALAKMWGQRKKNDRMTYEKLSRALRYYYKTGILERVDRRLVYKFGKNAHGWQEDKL
In short: as §1

[7] = target: T7, ETV3 (Homo sapiens, UniProt P41162-2 1-143)
T7 sequence: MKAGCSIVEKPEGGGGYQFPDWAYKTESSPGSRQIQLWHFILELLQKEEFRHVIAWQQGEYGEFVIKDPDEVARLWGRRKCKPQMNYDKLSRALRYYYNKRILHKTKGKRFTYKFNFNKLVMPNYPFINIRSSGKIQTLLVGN
In short: as §1

[8] = target: ETV6 (Homo sapiens, UniProt P41212 1-452)
In short: as §1

Sequence of ETV6 (P41212 whole entry): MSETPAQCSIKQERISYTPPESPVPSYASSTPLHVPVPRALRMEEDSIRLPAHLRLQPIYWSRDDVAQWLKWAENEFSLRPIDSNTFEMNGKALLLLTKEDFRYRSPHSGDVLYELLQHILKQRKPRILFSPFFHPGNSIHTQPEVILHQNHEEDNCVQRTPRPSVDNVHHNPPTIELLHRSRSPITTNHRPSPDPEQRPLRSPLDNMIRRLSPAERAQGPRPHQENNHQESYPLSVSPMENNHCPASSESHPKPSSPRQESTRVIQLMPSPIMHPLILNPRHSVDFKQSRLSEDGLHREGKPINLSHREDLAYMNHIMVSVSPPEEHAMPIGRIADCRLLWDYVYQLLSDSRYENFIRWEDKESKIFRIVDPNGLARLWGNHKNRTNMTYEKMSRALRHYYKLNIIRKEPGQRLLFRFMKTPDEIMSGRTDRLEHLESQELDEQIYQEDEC

Sequence	binding signal [1]	binding signal [2]	binding signal [3]	binding signal [4]	binding signal [5]	binding signal [6]	binding signal [7]	binding signal [8]
CTTCAT	1.35 fold enrichment (6-mer frequency, TF over GST control)	1.52 fold enrichment (6-mer frequency, TF over GST control)	1.43 fold enrichment (6-mer frequency, TF over GST control)	1.43 fold enrichment (6-mer frequency, TF over GST control)	1.46 fold enrichment (6-mer frequency, TF over GST control)	1.44 fold enrichment (6-mer frequency, TF over GST control)	1.46 fold enrichment (6-mer frequency, TF over GST control)	1.33 fold enrichment (6-mer frequency, TF over GST control)
TAACAT	1.33 fold enrichment (6-mer frequency, TF over GST control)	1.32 fold enrichment (6-mer frequency, TF over GST control)	1.28 fold enrichment (6-mer frequency, TF over GST control)	1.34 fold enrichment (6-mer frequency, TF over GST control)	1.3 fold enrichment (6-mer frequency, TF over GST control)	1.35 fold enrichment (6-mer frequency, TF over GST control)	1.26 fold enrichment (6-mer frequency, TF over GST control)	1.4 fold enrichment (6-mer frequency, TF over GST control)
TACCAT	1.22 fold enrichment (6-mer frequency, TF over GST control)	1.25 fold enrichment (6-mer frequency, TF over GST control)	1.22 fold enrichment (6-mer frequency, TF over GST control)	1.16 fold enrichment (6-mer frequency, TF over GST control)	1.16 fold enrichment (6-mer frequency, TF over GST control)	1.14 fold enrichment (6-mer frequency, TF over GST control)	1.17 fold enrichment (6-mer frequency, TF over GST control)	1.17 fold enrichment (6-mer frequency, TF over GST control)
GTTCTG	1.12 fold enrichment (6-mer frequency, TF over GST control)	1.23 fold enrichment (6-mer frequency, TF over GST control)	1.05 fold enrichment (6-mer frequency, TF over GST control)	1 fold enrichment (6-mer frequency, TF over GST control)	1.07 fold enrichment (6-mer frequency, TF over GST control)	1.1 fold enrichment (6-mer frequency, TF over GST control)	1.13 fold enrichment (6-mer frequency, TF over GST control)	1.1 fold enrichment (6-mer frequency, TF over GST control)
CCTGTT	1.66 fold enrichment (6-mer frequency, TF over GST control)	1.79 fold enrichment (6-mer frequency, TF over GST control)	1.8 fold enrichment (6-mer frequency, TF over GST control)	2.09 fold enrichment (6-mer frequency, TF over GST control)	1.63 fold enrichment (6-mer frequency, TF over GST control)	2.1 fold enrichment (6-mer frequency, TF over GST control)	1.9 fold enrichment (6-mer frequency, TF over GST control)	1.73 fold enrichment (6-mer frequency, TF over GST control)
TCTCTG	1.49 fold enrichment (6-mer frequency, TF over GST control)	1.49 fold enrichment (6-mer frequency, TF over GST control)	1.61 fold enrichment (6-mer frequency, TF over GST control)	1.5 fold enrichment (6-mer frequency, TF over GST control)	1.29 fold enrichment (6-mer frequency, TF over GST control)	1.42 fold enrichment (6-mer frequency, TF over GST control)	1.48 fold enrichment (6-mer frequency, TF over GST control)	1.52 fold enrichment (6-mer frequency, TF over GST control)
CTCTAC	1.45 fold enrichment (6-mer frequency, TF over GST control)	1.66 fold enrichment (6-mer frequency, TF over GST control)	1.48 fold enrichment (6-mer frequency, TF over GST control)	1.54 fold enrichment (6-mer frequency, TF over GST control)	1.28 fold enrichment (6-mer frequency, TF over GST control)	1.52 fold enrichment (6-mer frequency, TF over GST control)	1.51 fold enrichment (6-mer frequency, TF over GST control)	1.43 fold enrichment (6-mer frequency, TF over GST control)
GTATAT	1.11 fold enrichment (6-mer frequency, TF over GST control)	1.16 fold enrichment (6-mer frequency, TF over GST control)	1.14 fold enrichment (6-mer frequency, TF over GST control)	1.37 fold enrichment (6-mer frequency, TF over GST control)	1.13 fold enrichment (6-mer frequency, TF over GST control)	1.15 fold enrichment (6-mer frequency, TF over GST control)	1.25 fold enrichment (6-mer frequency, TF over GST control)	1.09 fold enrichment (6-mer frequency, TF over GST control)
